About 4,000 (25%) of roughly 16,000 compounds were called active. Not shown: some 26% with an inconclusive outcome. The list is a sample of the results. Values without a mark were called inactive. Calls follow the shape of the dose curve; as a rule, active = well fitted curve in the direction sought with a large enough effect; inconclusive = small, poorly fitted or top-dose-only effect, or effect the other way; inactive = no such curve, though single readings can be large or run the other way.
biological target: Cytochrome P450 2C9 (Homo sapiens) (UniProt P11712); experiment: Cytochrome panel assay with activity outcomes; conditions: recombinant CYP, pro-luciferin dealkylation, luminescence, p450-cyp2c9; series mostly up to 57.1 µM
Sequence (P11712 whole entry, looked up): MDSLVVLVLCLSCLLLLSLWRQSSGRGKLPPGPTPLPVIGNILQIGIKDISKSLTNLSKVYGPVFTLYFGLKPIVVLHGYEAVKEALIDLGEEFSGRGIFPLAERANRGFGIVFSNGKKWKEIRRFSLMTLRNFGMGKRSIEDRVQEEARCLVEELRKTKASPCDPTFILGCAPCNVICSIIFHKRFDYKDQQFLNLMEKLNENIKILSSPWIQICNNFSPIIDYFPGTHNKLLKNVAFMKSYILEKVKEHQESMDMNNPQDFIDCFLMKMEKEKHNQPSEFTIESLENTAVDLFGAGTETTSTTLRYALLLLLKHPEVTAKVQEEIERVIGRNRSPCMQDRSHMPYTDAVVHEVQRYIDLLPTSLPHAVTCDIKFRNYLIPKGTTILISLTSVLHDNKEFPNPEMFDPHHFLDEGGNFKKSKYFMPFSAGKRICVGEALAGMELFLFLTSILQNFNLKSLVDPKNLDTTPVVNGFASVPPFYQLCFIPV
% is scaled to controls: 0 for no effect and ±100 for the full control effect.

| SMILES | AC50 | activity, negative = inhibition |
| --- | --- | --- |
| COc1ccc(-n2c(-c3ccccc3)nc(=S)c3c2CCCC3)cc1 | inactive | – |
| O=C(O)Cc1sc(-c2ccc(Cl)cc2)nc1-c1ccccc1 | 2 µM (active) | – |
| CC(C)(C)NC[C@H](O)COc1cccc2[nH]c(=O)[nH]c12 | inactive | – |
| CCCN(CCC)C(=O)[C@@H](CCC(=O)O)NC(=O)c1ccccc1 | inactive | – |
| CCCC[C@@H]1C[C@H]1C(NC(=O)c1cccnc1)c1ccc(Cl)cc1 (stereo not given in full) | 12.6 µM (active) | – |
| CC(=O)NCCNc1nc(-c2ccc(N(C)C)cc2)nc2ccccc12 | – | -16.1% [at 2.29 µM] |
| C[C@H](NCCc1ccc(O)cc1)[C@@H](O)c1ccc(O)cc1 | inactive | – |
| Cc1noc(C)c1C(=O)N1CCC2(CCCN(Cc3ccccc3)C2)CC1 | inactive | – |
| CCOC(=O)C1CCCN(c2ncnc3c2cnn3-c2cccc(C)c2)C1 (stereo not given) | 12.6 µM (active) | – |
| CC[N+](CC)(CC)CC | inactive | – |
| O=C(O)[C@@H]1[C@@H](C(=O)NCc2cccnc2)[C@@H]2C=C[C@@H]1O2 | – | 0.756% [at 11.4 µM] |
| c1csc(CNc2ncncc2-c2ccc3c(c2)OCO3)c1 | 0.316 µM (active) | – |
| O=C(c1ccco1)N1CCC2(CCCN(Cc3ccccc3)C2)CC1 | inactive | – |
| CN(C)Cc1ccccc1-c1cncnc1NCc1cccs1 | – | -10.6% [at 2.29 µM] |
| CC(=O)Nc1nnc(SCc2ccc(F)cc2)s1 | inactive | – |
| CC(C)=NOC[C@@H](O)COCc1ccco1 | – | 0.0785% [at 11.4 µM] |
| Cc1cc(Cc2cc(Cc3cc(C)cc(C(C)(C)C)c3O)c(C)cc2C)c(O)c(C(C)(C)C)c1 | 3.16 µM (active) | – |
| CO/N=C\[C@@H](C)[C@H](OCc1ccccc1)C(C)C | – | -6.92% [at 11.4 µM] |
| COc1ccc(-c2cc(C(=O)Nc3cc(OC)c(OC)c(OC)c3)no2)cc1OC | inactive | – |
| COC(=O)/C(=C\C(=O)c1ccccc1)Nc1cccc(C(F)(F)F)c1 | 15.8 µM (active) | – |
| O=c1oc2c(Cl)cc(Cl)cc2cc1-c1nnc(Nc2ccccc2F)s1 | inactive | – |
| CCOC(=O)c1cnc2c(cnn2CC)c1NN=C(C)C | inactive | – |
| O=C(NCc1ccccc1Cl)c1cnccn1 | inactive | – |
| O=C(NNC(=O)c1cccnc1)Nc1cccc2ccccc12 | inactive | – |
| CCCNC(=O)OC[C@@H]1O[C@H](CCO/N=C\C[C@H]2C=C[C@H](OC(C)=O)[C@@H](COC(C)=O)O2)C=C[C@@H]1Oc1ccc(OC)cc1 | – | -11.7% [at 11.4 µM] |
| C[C@](N)(C(=O)O)c1ccc(-c2nn[nH]n2)cc1 | inactive | – |
| CO[C@@H]1COC(=O)C/C=C\[C@H](C)COC(=O)[C@H](C)NC(=O)C/C=C\[C@H]1C | – | -7.79% [at 11.4 µM] |
| CN(C)C(=O)c1ccc(-c2nccc(NCc3cccs3)n2)cc1 | – | 10.6% [at 2.29 µM] |

| SMILES | AC50 | activity, negative = inhibition |
| --- | --- | --- |
| Cn1c(=O)c2c(nc(Cl)n2Cc2ccc(Cl)c(Cl)c2)n(C)c1=O | 6.31 µM (active) | – |
| COC(=O)CCC(=O)Nc1cccc(C(=O)Nc2cccc(Cl)c2)c1 | 3.16 µM (active) | – |
| O=C(O)c1c2ccccc2cc2ccccc12 | inactive | – |
| Cn1cccc1C(=O)N1CCC2(CCCN(c3cccc(-c4ccccc4)c3)C2)CC1 | 3.98 µM (active) | – |
| N#Cc1ccc(C2=NC(C(F)(F)F)(C(F)(F)F)c3c(n(Cc4ccco4)c(=O)[nH]c3=O)N2)cc1 | 0.398 µM (active) | – |
| CC(C)(N=NC(C)(C)C1=NCCN1)C1=NCCN1 | – | 3.47% [at 11.4 µM] |
| Oc1cc(O)c2c(c1)O[C@H](c1ccc(O)c(O)c1)[C@@H](O)[C@@H]2c1c(O)cc(O)c2c1O[C@@H](c1ccc(O)c(O)c1)[C@H](O)C2 | – | -22.1% [at 11.4 µM] |
| CCOC(=O)n1ccn(C)c1=S | – | 11.1% [at 25.6 µM] |
| O=C(Nc1ccccc1)N1CCC2(CC1)CCN(S(=O)(=O)c1ccccc1)CC2 | inactive | – |
| Cc1ccc(NC(=O)CSCC(=O)Nc2ccc(N3CCOCC3)c(Cl)c2)cc1 | 5.01 µM (active) | – |
| CC(=O)OC[C@@H]1O[C@H](C/C=N\O[C@@H](C)CN2CCCCc3nc(C)c(C)cc32)C=C[C@@H]1OC(C)=O | – | 10.2% [at 11.4 µM] |
| Cc1cnc(CNc2ncncc2-c2ccccc2C(F)(F)F)cn1 | – | 1.53% [at 2.29 µM] |
| CSC(=N)N | inactive | – |
| Cc1cc(N2CCOCC2)nc2ccc(Cc3ccc4nc(N5CCOCC5)cc(C)c4c3)cc12 | 3.98 µM (active) | – |
| Brc1ccc(-c2csc(N3CCC(c4ccccc4)C3)n2)cc1 (stereo not given) | 10 µM (active) | – |
| OC[C@@H]1NC[C@@H](O)[C@@H](O)[C@H]1O | inactive | – |
| CCn1c(SCC(=O)OC)nnc1C1CCCCC1 | inactive | – |
| O=[N+]([O-])c1ccc(N2CCCCC2)c(Cl)c1N1CCCCC1 | 2.24 µM (active) | – |
| CCCc1c(-c2ccc(O)cc2)nn(-c2ccc(O)cc2)c1-c1ccc(O)cc1 | inactive | – |
| C=CCc1ccccc1OC[C@H](O)CNC(C)C | inactive | – |
| Cc1nn(S(=O)(=O)c2cccs2)c(C)c1Sc1ccc([N+](=O)[O-])cc1 | 4.47 µM (active) | – |
| C[C@H](N)C(=O)O | inactive | – |
| COc1ccc(OC)c2[nH]c(=O)c(CCNS(=O)(=O)c3ccc(Cl)cc3)cc12 | 2.24 µM (active) | – |
| COC(=O)c1ccc(NC(=O)N2CCC(O)(c3cccnc3)CC2)cc1 | inactive | – |
| CC(=O)Nc1sc2c(c1C(N)=O)CCCC2 | inactive | – |
| CCCN(CCC)CCCNC(=O)c1ccc2c(c1)N(CC)C(=O)c1ccccc1S2=O (stereo not given) | inactive | – |
| Cc1ccccc1-n1nc2c(c1NC(=O)c1ccc(S(=O)(=O)N(C)C)cc1)CSC2 | 2.82 µM (active) | – |

Reference: PubChem BioAssay AID1851 (National Center for Advancing Translational Sciences (NCATS), 2009)
